From article PMC13494018
Values without a mark were called inactive. No rule for the calls is given here.

B1: d6r1_design_ppi_1193_dldesign_0_cycle0_af2pred (protein)
chain: EEERQQLLAEAEALFARANALLPAAAAAGSEATALVVESLEYASKAARLAREGGDLEEAQKLLEKAKKYLAEAEKLIAA
B2: d6r1_design_ppi_833_dldesign_0_cycle0_af2pred (protein)
chain: MTPMSAAVAAAEEAIAAATAADPERGGRIAQEAFRGLAQATAIYVTQGKAAGDAAAEELRKRFEAEKAKVEAEAA
B3: d6r1_design_ppi_785_dldesign_0_cycle1_af2pred (protein)
chain: AAAASAAQTATITRAAVASGNTFDAARAGAEMLHYQDPAVGEEVAKTVEEAKKLSPEEAKAAILAKFDAIAARYA
B4: d6r1_design_ppi_1043_dldesign_0_cycle1_af2pred (protein)
chain: AQASIQRGAQAANALMAAAAGYYAKKYKGPLGEKAKAAADQAAALAAQSAANPATAQANAQQASALLDELLKEVKAYEE
B5: d6r1_design_ppi_759_dldesign_0_cycle1_af2pred (protein)
chain: AAETERALRNAKAYATAAEHAAKAHPESPELKKLAAEAKAYYKKAAAAYAAGKKEEALKYAQKAIEKAAEAFSLLS
B6: d6r1_design_ppi_821_dldesign_0_cycle1_af2pred (protein)
chain: AAAQARAEARALNERARALLAAAPVGRAAEAEALATRALGLALAHREAFSNAEMTDILRTLARAAGAARQQAA
B7: d6r1_design_ppi_900_dldesign_0_cycle1_af2pred (protein)
chain: GEEAAREAEELERRAEELEELARRARELSAEELTEAALEAVRLANRAHALMTAGAPPEVAARLQEVAARALEAAERLSREAREKRA
B8: d6r1_design_ppi_1146_dldesign_0_cycle1_af2pred (protein)
chain: AEEEAAKLKAQADGLDTIATALIEQAKTGDAAVARGAAAAAVSLAKKAAELYKRAAKLAGDEKFGKEQAKKQKAKAKEAKEVAEKKAA
B9: d6r1_design_ppi_1056_dldesign_0_cycle0_af2pred (protein)
chain: AAAAAAAAQAETDALADEARELAAKAAEKIDPEKGALLKELTDYYAAKARSGTDEAGRTGLRALLSAARNIVS
B10: d6r1_design_ppi_1028_dldesign_0_cycle0_af2pred (protein)
chain: AAAIAATKAELAKGKALLAKAKAAPAAAWNEALAAELRAAANALNRAATALLAAGGDTALAVEATETAVELLKAAGEINRA
B11: d6r1_design_ppi_761_dldesign_0_cycle0_af2pred (protein)
chain: AEEKERLKELAKFAKEALKKVEELRAAIKANADDPAAVAAARDAMIALAKEAAEKDAEVGNAVMIALGDPEKGVEKLKEVTEKLEKAA
B12: d6r1_design_ppi_1061_dldesign_0_cycle1_af2pred (protein)
chain: AAAALAAAAAIAATLLAAGKAGDAATAAAALYGAALVLALADPAYAEVYDAVARAVSPAARAAGGAAAIALLAAAQA
B13: d6r1_design_ppi_1068_dldesign_0_cycle0_af2pred (protein)
chain: MAAELTAKAQEAVERAAAAEAAGLKEAATLYLKAAAYYHAGAVNPATAAENAAKGEEYLAQAEALEKAAA
B14: d6r1_design_ppi_1013_dldesign_0_cycle0_af2pred (protein)
chain: SAEVQALLEEARRHIARAQKLLVAGNKEEALKEAEEAKKLAEEAKKLAADDPELAKSAEGLIKLAEAVIESAKA
B15: d6r1_design_ppi_829_dldesign_0_cycle0_af2pred (protein)
chain: EEAKKKAEELIAEVKAYADAAAAAAAAAGAARGAAAAALAAAAIAGIKNIAKAAEEEIKEAAEDPEKQKEIAERAKENIDKILAVALG
B16: d6r1_design_ppi_973_dldesign_0_cycle1_af2pred (protein)
chain: EQKKAAEEAAKAIKEAAKKAKELGDEATANGLQAIATALKNAVEAGDYKAAAELAKIGAAQAATLPELAPLAKKIEKLAKKIEE
B17: d6r1_design_ppi_1153_dldesign_0_cycle0_af2pred (protein)
chain: TEAAAALLRKTIAALERRVERAPEMSLEEAKALAESAKVLLEAGKAVPEVAAAAEELYKRAEEVAKKKAEEAAA
B18: d6r1_design_ppi_1117_dldesign_0_cycle0_af2pred (protein)
chain: SQQQTQQAQQQAQATIAQTQAARDELKKLAADPEARAAAESAAQQLAVAQDLNASGTLVGAQAALAMAQQALAVATATLAKAKAA
B19: d8r1_design_ppi_530_dldesign_0_cycle0_af2pred (protein)
chain: AAALAAALAAAAEAAAAAEAEAVAAAVSETVAAAARAAIKSFESGANKELAKQAMAAASAAGAAMKAGDTAAAQQYAAQTQALVAQIA
B20: d6r1_design_ppi_759_dldesign_0_cycle0_af2pred (protein)
chain: MAKVEQLLNNAKAYAGAAENAARTHSENPELQKLAKEAKEYYEKAEKAYKEGKLKEAEEYAKKAIEKAAEAFSLLQ
B21: d6r1_design_ppi_1033_dldesign_0_cycle1_af2pred (protein)
chain: AAEEEAKNAQVRQLAAQAFSYNLLADAAKQLAAAKGPEYEAKAKEYQAKAAAYKAEAEALNPEVFAAALAEVQAKYDAAL
B22: d6r1_design_ppi_699_dldesign_0_cycle1_af2pred (protein)
chain: EEEAKEKIREAAKEAAAAAKAQDPAHAPLIEAAAKEIAEAAEKGLVEAQEKANALARAHPEAAQHFSLIFAFAAQAYAEAR
B23: d6r1_design_ppi_1068_dldesign_0_cycle1_af2pred (protein)
chain: APAVLLAQAQKSAELALKALELGYNEAAVLFLQAASYFFAGAVNPATAATYAAKGVELIEKGLALLKAAS
B24: d6r1_design_ppi_801_dldesign_0_cycle0_af2pred (protein)
chain: AALAALTAEANARANAILGRAFAEALARTRAGESPAPVFAAAAAELRRLGEESNPEGRAIADSGIALLQAAA
B25: d6r1_design_ppi_812_dldesign_0_cycle0_af2pred (protein)
chain: SAELAERLRRISELFRKAIESGVEEAKRYVEEAAREFARLSGDEERGRELAREAKEAVELGEEGKEAVRAVAQRMLLYGAQAA
B26: d6r1_design_ppi_658_dldesign_0_cycle1_af2pred (protein)
chain: LEEELEKAKNEAKLLLAEAAATLLATDAKGQKAAQLLAAAIAYLDTDPEQALKDAKEALKLVPDSEKVKKALEATEKALELKKKI
B27: d6r1_design_ppi_1105_dldesign_0_cycle1_af2pred (protein)
chain: AEKERLKEAAKRSAEKARELAKAGYALGAKAAILAAVRAAKEAGDAELVKEVLEVAKEAAKHPEVKPALEEAKKALEEVKK
B28: d6r1_design_ppi_807_dldesign_0_cycle1_af2pred (protein)
chain: AQAKRVSLAAALALLNSAIDAAADPKSAAALAEQAADLLESTGEAAPLGKKAKEAAKLLLEDPEKGKALAKEVAKKAAELLAKT
B29: d6r1_design_ppi_719_dldesign_0_cycle0_af2pred (protein)
chain: AAAAAAEAARQASAEKAKQLGLDLAEDARRLTEAGGSPAAVQAALNSAEAVARNLAAMGEVGKPFAEEVLKAAEEARKLAA
B30: d6r1_design_ppi_848_dldesign_0_cycle1_af2pred (protein)
chain: AAGEKALEILKKTAQALLKNAPLLTAEAAAKLAKVIIDAAWAAAKKIGPEAEKVAKEVKALAKEAVAAAAAAAKARAA
B31: d6r1_design_ppi_1088_dldesign_0_cycle1_af2pred (protein)
chain: GQAGTAKALINMARIGAKLGEEAYEVLKTIFETLANMIADPAWAEGGRAAREAIYAITMEIDPELAKRVLEEVE
B32: d6r1_design_ppi_887_dldesign_0_cycle1_af2pred (protein)
chain: AAVEEATAKAKELREKATKLALEGIRTGNQELVEKAKEKAEKAKELGESSNEEAKEYAKVALAVAEMAKAAL
B33: d6r1_design_ppi_1169_dldesign_0_cycle1_af2pred (protein)
chain: ELEEEVERAVEEAREAAERAREAGKANPALAPQLEAVVRFLETAAEYARESGEEGTEALKEAVEAARGMAEAALAA
B34: d8r1_design_ppi_1339_dldesign_0_cycle1_af2pred (protein)
chain: AEAWLAEIREIVSRAVEAAQAGDVETLEAAVEEARALAERAPPEVRPAAENAAAFNQLLLELTKERLAEKA
B35: d6r1_design_ppi_848_dldesign_0_cycle0_af2pred (protein)
chain: AAAETGLKILEATVQALLKNASKYSAEAVKKLSEVLKASAEAEAKAGGEKLKERAKEIKKLAEEAEKKAKEAAKAKAE
B36: d6r1_design_ppi_1193_dldesign_0_cycle1_af2pred (protein)
chain: MEELKKLKEEAEKLFQKARDIMPQAVKAGNEAVSKVVEAQKYATEAAKLAKEGGDLEEAKKKYEKAKKYYEEALKLIAA
B37: d6r1_design_ppi_695_dldesign_0_cycle1_af2pred (protein)
chain: EAAARQAAINAAALAVAKAVVDKAFADQSPAVVAGAKTMVTMIVNLYADPAKRPQAEALAENSHPAVREAVDAGLAAAAALAAA
B38: d6r1_design_ppi_911_dldesign_0_cycle1_af2pred (protein)
chain: GAAERTGRALANTAVAFAKSGSEEEAVAFATQMAEQIAALPGAEAAVARMAEELAKVLSPEAAAKVREAAAAILAKAAA

Assays:
[1] = molecular target: CD276, Q5ZPR3
[2] = molecular target: PDL1, Q9NZQ7
Chain of PDL1, Q9NZQ7 (Q9NZQ7 whole entry): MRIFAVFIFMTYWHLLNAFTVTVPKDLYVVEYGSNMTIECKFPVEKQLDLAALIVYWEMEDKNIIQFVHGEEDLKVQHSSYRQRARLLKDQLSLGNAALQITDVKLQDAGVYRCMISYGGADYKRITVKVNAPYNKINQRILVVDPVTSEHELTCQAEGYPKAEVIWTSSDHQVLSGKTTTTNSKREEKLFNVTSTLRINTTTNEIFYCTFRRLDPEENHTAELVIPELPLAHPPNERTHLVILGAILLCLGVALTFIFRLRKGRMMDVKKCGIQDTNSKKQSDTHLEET

Chain of CD276, Q5ZPR3 (Q5ZPR3 whole entry): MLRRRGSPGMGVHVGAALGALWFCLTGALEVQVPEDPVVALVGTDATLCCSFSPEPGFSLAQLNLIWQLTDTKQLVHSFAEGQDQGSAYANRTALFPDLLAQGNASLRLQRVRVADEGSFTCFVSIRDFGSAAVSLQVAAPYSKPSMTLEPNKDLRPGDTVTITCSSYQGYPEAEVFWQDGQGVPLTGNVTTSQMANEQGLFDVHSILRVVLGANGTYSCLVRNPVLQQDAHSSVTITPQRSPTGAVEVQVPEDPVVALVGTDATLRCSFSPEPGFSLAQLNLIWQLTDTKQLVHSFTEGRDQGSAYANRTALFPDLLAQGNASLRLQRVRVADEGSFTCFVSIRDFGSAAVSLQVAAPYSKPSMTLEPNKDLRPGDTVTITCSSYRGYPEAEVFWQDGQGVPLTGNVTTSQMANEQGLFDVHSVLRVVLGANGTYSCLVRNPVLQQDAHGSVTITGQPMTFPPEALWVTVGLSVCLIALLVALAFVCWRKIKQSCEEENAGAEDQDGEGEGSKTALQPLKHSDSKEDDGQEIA

| Binder | binding in a display sort [1] | binding in a display sort [2] |
| --- | --- | --- |
| B1 | not found |  |
| B2 | not found |  |
| B3 | not found |  |
| B4 | not found |  |
| B5 | not found |  |
| B6 | not found |  |
| B7 | not found |  |
| B8 | not found |  |
| B9 | not found |  |
| B10 | binds (active) |  |
| B11 | not found |  |
| B12 | not found |  |
| B13 | not found |  |
| B14 | not found |  |
| B15 | not found |  |
| B16 | not found |  |
| B17 | not found |  |
| B18 | not found |  |
| B19 |  | not found |

| Binder | binding in a display sort [1] | binding in a display sort [2] |
| --- | --- | --- |
| B20 | not found |  |
| B21 | not found |  |
| B22 | not found |  |
| B23 | not found |  |
| B24 | not found |  |
| B25 | not found |  |
| B26 | not found |  |
| B27 | not found |  |
| B28 | not found |  |
| B29 | not found |  |
| B30 | not found |  |
| B31 | not found |  |
| B32 | not found |  |
| B33 | not found |  |
| B34 |  | binds (active) |
| B35 | not found |  |
| B36 | not found |  |
| B37 | not found |  |
| B38 | not found |  |
